Laboratory results: PubChem BioAssay (NCATS)
Results filed as inconclusive are left out. Where a call stands in place of a potency, no number is given. Where a structure was tested more than once in an assay, its records may differ in their call. Active and inactive are the calls of the source. Calls come from the whole dose curve; as a rule, active = well fitted inhibition curve with a large enough effect; inconclusive = small, poorly fitted or top-dose-only effect; inactive = flat fitted curve, though single readings scatter.

Test system: MCC-26
Test: qHTS assay to identify novel small-molecules to repurpose for Merkel cell carcinoma treatment (AID 1296009); note: nearly all actives have a fitted effect of over 60% in size
Settings: MCC and control cell lines, CellTiter-Glo viability, 72 h; series mostly up to 46 µM
Text: MCC is a rare and aggressive neuroendocrine skin cancer with limited treatment options. Approximately 80% of MCCs have the Merkel cell polyomavirus (MCPyV) DNA integrated into the host genome (virus-positive: VP-MCC) and viral oncogenes drive oncogenesis. The remaining MCCs are virus-negative (VN-MCC) and are caused by UV mutagenesis. To identify novel treatments for VP-MCC and/or VN-MCC we screened three VP-MCC cell lines (WAGA, MKL-1, MKL-2), three VN-MCC cell lines (MCC-13, MCC-26, UISO), and four immortalized, non-transformed control cell lines (HaCaT, HEK293T, CRL7250, NIH-3T3) against ~2,400 compounds in the NCGC Pharmaceutical Collection (NPC) and ~1,900 compounds in the Mechanism Interrogation PlatE (MiPE). Using cell viability as a readout (CellTiter-Glo assay) we found both overlapping and distinct drugs that can be repurposed for the treatment of VP-MCC and VN-MCC.
A high-throughput screen was conducted in 1536-well white flat bottom plates (Corning) on a Kalypsys robotic system. Cell lines WAGA, MKL-1, MKL-2, MCC-13, MCC-26, UISO, HaCaT, HEK293T, CRL7250, and NIH-3T3 were screened against 2 small molecule annotated drug libraries NPC and MIPE in dose response (8 and 11 pt. respectively) measuring cell viability after 72 hours of incubation. […] A 1,536 pintool (Kalypsys) was used to transfer 23 nL of compound in DMSO to the 1,536-well assay plates. After 72 hr incubation at 37 degree celsius, 2.5 uL of CellTiter-Glo (Promega) was dispensed into each well using a BiorapTR. Plates were incubated at room temperature for 10 min, transferred to a ViewLux (PerkinElmer) and the luminescence was recorded using an exposure time of 2 seconds. Relative luminescence units (RLUs) were normalized to in-plate controls (no cells as a positive (cytotoxicity) control, DMSO as negative control) and the normalized data was processed using NCATS in-house software.
Potency is the fitted concentration of half-maximal effect.

SMILES | Potency
O=C(NCC1CN(c2ccc(N3CCOCC3=O)cc2)C(=O)O1)c1ccc(Cl)s1 (stereo not given) | inactive
COc1ncnc(NS(=O)(=O)c2ccc(N)cc2)c1OC | inactive
CCN(CC)CCn1c(=O)c(Cc2ccc(OC)cc2)nc2ccccc21 | inactive
NC(=O)N1c2ccccc2CC(=O)c2ccccc21 | inactive
C1CCC(C(CC2CCCCN2)C2CCCCC2)CC1 (stereo not given) | 21.1 µM (active) and inactive
CN(C)CCc1c[nH]c2ccc(C[C@H]3COC(=O)N3)cc12 | inactive
COc1ccc2c(c1)c(CC(=O)OCC(=O)O)c(C)n2C(=O)c1ccc(Cl)cc1 | inactive
Cc1noc(NS(=O)(=O)c2ccc(N)cc2)c1C | inactive
O=C(O)C1CCCN(CCC=C(c2ccccc2)c2ccccc2)C1 (stereo not given) | inactive
O=S(=O)(c1cccc2cnccc12)N1CCCNCC1 | inactive
Clc1ccccc1CN1CCc2sccc2C1 | inactive
Cc1ccc(S(=O)(=O)N[C@@H](Cc2ccccc2)C(=O)CCl)cc1 | inactive
COC(c1ccccc1)(c1ccccc1)[C@H](Oc1nc(C)cc(C)n1)C(=O)O | inactive
O=C(O)c1cccnc1 | inactive
O=C(O)CCn1c2c(c3ccccc31)C[C@H](NS(=O)(=O)c1ccc(F)cc1)CC2 | inactive
CNS(=O)(=O)CCc1ccc2[nH]cc(C3CCN(C)CC3)c2c1 | inactive
NC(=O)c1cccnc1 | inactive
CCC(=O)O[C@]1(C(=O)CCl)[C@@H](C)C[C@H]2[C@@H]3CCC4=CC(=O)C=C[C@]4(C)[C@@]3(F)[C@@H](O)C[C@@]21C | inactive
Cc1nnc(C(=O)NC(C)(C)c2nc(C(=O)NCc3ccc(F)cc3)c(O)c(=O)n2C)o1 | inactive
COc1ccc(-c2ccc3cc(C(=O)O)ccc3c2)cc1C12CC3CC(CC(C3)C1)C2 | inactive

SMILES | Potency
CC(=O)CC(c1ccccc1)c1c(O)c2ccccc2oc1=O (stereo not given) | inactive
NC(=O)c1ccc2[nH]ccc2c1 | inactive
CCn1cc(C(=O)O)c(=O)c2cc(F)c(N3CCNCC3)cc21 | inactive
Cc1ccnc2c1NC(=O)c1cccnc1N2C1CC1 | inactive
C[C@@H]1C[C@H]2[C@@H]3CCC4=CC(=O)C=C[C@]4(C)[C@@]3(Cl)[C@@H](O)C[C@]2(C)[C@@]1(OC(=O)c1ccco1)C(=O)CCl | inactive
CCN(C)C(=O)Oc1cccc([C@H](C)N(C)C)c1 | inactive
COc1nc(N)nc2c1ncn2[C@@H]1O[C@H](CO)[C@@H](O)[C@@H]1O | inactive
CC(=O)[C@H]1CC[C@H]2[C@@H]3CC=C4C[C@@H](O)CC[C@]4(C)[C@H]3CC[C@]12C | inactive
O=C(O)c1cn(C2CC2)c2cc(N3CCNCC3)c(F)cc2c1=O | inactive
Nc1nc(N)nc(-c2cc(Cl)ccc2Cl)n1 | inactive
CCCCS(=N)(=O)CCC(N)C(=O)O (stereo not given) | inactive
COc1c(N2CCNC(C)C2)c(F)cc2c(=O)c(C(=O)O)cn(C3CC3)c12 (stereo not given) | inactive
CC(=O)Oc1ccccc1C(=O)Nc1ncc([N+](=O)[O-])s1 | inactive
CC(C)(Sc1cc(C(C)(C)C)c(O)c(C(C)(C)C)c1)Sc1cc(C(C)(C)C)c(O)c(C(C)(C)C)c1 | inactive
CC1=C(C(=O)O)N2C(=O)[C@@H](NC(=O)C(N)c3ccccc3)[C@H]2SC1 (stereo not given in full) | inactive
COc1cccc(N(C)C(=S)Oc2ccc3c(c2)CCCC3)n1 | inactive
CNNCc1ccc(C(=O)NC(C)C)cc1 | inactive
CCC(C)(C)c1ccc(CC(C)CN2C[C@@H](C)O[C@@H](C)C2)cc1 (stereo not given in full) | inactive
CC(=O)[C@H]1CC[C@H]2[C@@H]3CCC4=CC(=O)CC[C@]4(C)[C@H]3CC[C@]12C | inactive
O=C(O)CSCC(=O)NC1CCSC1=O (stereo not given) | inactive
